Test results as given in PubChem BioAssay (NCI).
About 83,000 compounds went through this panel and 20% of them were active in at least one assay; those are over-represented in the sample as a whole.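 Each cell line was grown in a 96-well plate and treated with one concentration of compound for 48 hours. Values below 10 were considered active.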 The source made the active and inactive calls.

Experiments:
Assay in all cases: NCI-60 one-dose screen, 48 h (100 = growth as untreated, 0 = no growth, -100 = all killed)
Conditions in all cases: 10 µM unless noted
[1] = system: HT29 colon
[2] = system: SNB-75 CNS
[3] = system: SNB-19 CNS
[4] = system: U251 CNS
[5] = system: SK-MEL-5 melanoma
[6] = system: UACC-62 melanoma
[7] = system: LOX IMVI melanoma
[8] = system: SK-MEL-28 melanoma
[9] = system: SK-MEL-2 melanoma
[10] = system: EKVX NSCLC
[11] = system: SN12C renal
[12] = system: UO-31 renal
[13] = system: TK-10 renal
[14] = system: ACHN renal
[15] = system: CAKI-1 renal
[16] = system: A498 renal
[17] = system: MOLT-4 leukemia
[18] = system: SR leukemia
[19] = system: CCRF-CEM leukemia

Measured: growth

CN(C)CCCN1c2nc3ccccc3cc2Sc2cc3ccccc3nc21
inactive: [9] 13%
active: [1] -88.6% | [2] 9.61% | [3] -56.1% | [4] -84% | [5] -75.9% | [6] -91.3% | [7] -100% | [8] -92.9% | [10] -50.9% | [11] -22.4% | [12] -22.7% | [13] -78.2% | [14] -100% | [15] -17.2% | [16] -5.96% | [17] -57.9% | [18] -38.2%

CCOC(=O)c1c2c(c(C)n1Cc1ccccc1)-c1nc(N)ncc1CC2
inactive: [1] 115% | [2] 90.3% | [3] 101% | [4] 106% | [5] 105% | [6] 77.2% | [7] 92.6% | [8] 128% | [9] 125% | [10] 88.9% | [11] 102% | [12] 79.7% | [13] 103% | [14] 92.2% | [16] 88.2% | [19] 93.7% | [17] 95.7% | [18] 86.2%

Cc1cc(C)n2nc(SCC(=O)Nc3sc4c(c3C(N)=O)CCC4)nc2n1
inactive: [1] 123% | [2] 115% | [3] 102% | [4] 99.3% | [5] 99% | [6] 80.5% | [7] 105% | [8] 137% | [9] 65% | [10] 100% | [11] 103% | [12] 74.1% | [13] 125% | [14] 112% | [15] 94.7% | [16] 95.7% | [19] 102% | [17] 109% | [18] 144%

O=C(CSc1nnc(Nc2ccccc2)s1)NCCc1ccc(F)cc1
inactive: [1] 105% | [2] 119% | [3] 100% | [4] 105% | [5] 97.2% | [6] 90% | [7] 99.8% | [8] 134% | [9] 66.2% | [10] 91.7% | [11] 103% | [12] 48.4% | [13] 128% | [14] 107% | [15] 106% | [16] 93.1% | [19] 117% | [17] 103% | [18] 164%

Cc1cc2c(cc1[N+](=O)[O-])NC(CNC(C)C)CC2 (stereo not given)
inactive: [1] 88.8% | [2] 67.7% | [3] 87% | [4] 99.2% | [5] 96.8% | [6] 98.7% | [7] 91.3% | [8] 114% | [9] 112% | [10] 95.2% | [11] 105% | [12] 90.7% | [14] 99.7% | [15] 99.7% | [16] 102% | [19] 130% | [17] 69.6% | [18] 119%

CCCc1cc(=O)n2c(C(=O)Nc3ccccc3OC)c(C(=O)Nc3ccc(F)cc3)sc2n1
active: [15] 5.5% [30 µM] | [18] 9.34% [30 µM]
inactive: [1] 38.2% [30 µM] | [2] 12.8% [30 µM] | [3] 26.7% [30 µM] | [4] 14.7% [30 µM] | [5] 45.4% [30 µM] | [6] 66.6% [30 µM] | [7] 44.5% [30 µM] | [8] 68.5% [30 µM] | [9] 91.6% [30 µM] | [10] 52.8% [30 µM] | [11] 58.1% [30 µM] | [12] 19.7% [30 µM] | [13] 37.7% [30 µM] | [14] 20.3% [30 µM] | [16] 90% [30 µM] | [19] 58.4% [30 µM] | [17] 65.8% [30 µM]

ClC1=C(Cl)C(=C2C(Cl)=C(Cl)C(Cl)=C2Cl)C(Cl)=C1Cl
inactive: [1] 96.2% | [2] 94.4% | [3] 105% | [4] 103% | [5] 103% | [6] 99.3% | [7] 97.9% | [8] 111% | [9] 95.8% | [10] 105% | [11] 98.5% | [12] 81% | [13] 94.1% | [16] 88.2% | [17] 82.1% | [18] 103%

N#CCNc1ccccc1N
inactive: [1] 86.4% | [2] 77.8% | [3] 117% | [4] 97.2% | [5] 96% | [6] 95.3% | [7] 95.1% | [8] 110% | [9] 107% | [10] 89.6% | [11] 104% | [12] 65.1% | [13] 104% | [16] 104% | [17] 85.1% | [18] 116%

COc1ccc(Cn2cc3c(c2-c2ccccc2)CCc2cncnc2-3)cc1
inactive: [1] 19.7% | [2] 71.1% | [3] 62.8% | [4] 47% | [5] 55.4% | [6] 33.3% | [7] 52.3% | [8] 59.3% | [9] 28.2% | [10] 48.4% | [11] 62.7% | [12] 55.2% | [13] 109% | [14] 76.8% | [15] 36.2% | [16] 45.8% | [19] 42.6% | [17] 80% | [18] 57.7%

O=Nc1ccc(O)c(=O)cc1
active: [1] 4.07% | [7] -4.94% | [12] -36% | [14] 1.32% | [15] -7.71% | [18] 2.22%
inactive: [2] 63.3% | [3] 102% | [4] 14.6% | [5] 79.8% | [6] 34.9% | [8] 55.9% | [9] 71.4% | [10] 72.5% | [11] 14.3% | [13] 14.6% | [16] 145% | [17] 14%

CN(C)c1ccc(/C=C(\C#N)c2nc3ccccc3c(=O)[nH]2)cc1
inactive: [1] 87.6% | [2] 113% | [3] 94.7% | [4] 77.4% | [5] 89.3% | [6] 94.8% | [7] 83.8% | [8] 110% | [9] 36.5% | [10] 92% | [11] 90.8% | [12] 35.7% | [13] 101% | [14] 96.1% | [15] 98% | [16] 90.7% | [19] 107% | [17] 118% | [18] 154%

O=C(Nc1ccc(C2=NCCCN2)cc1)Nc1ccc(C2=NCCCN2)cc1
inactive: [1] 92.4% | [2] 94.5% | [3] 96.7% | [4] 93.7% | [5] 69.7% | [6] 87.7% | [7] 89.9% | [8] 86.9% | [9] 49% | [10] 64.1% | [11] 94.8% | [12] 90.1% | [13] 109% | [14] 87.7% | [15] 79.3% | [16] 77.4% | [19] 73% | [18] 69.8%

CCOC(=O)C(Cc1ccccc1)(C(=O)OCC)C(Br)C(=O)c1ccccc1 (stereo not given)
inactive: [1] 69.7% | [2] 73.5% | [3] 97.5% | [4] 88.1% | [5] 87.2% | [7] 70.4% | [8] 91% | [9] 83.5% | [10] 88.8% | [11] 88.7% | [12] 37.6% | [13] 69.2% | [14] 44.3% | [15] 52% | [16] 82.4%

Cc1ccccc1-c1cc(Cc2ccccc2O)c(=O)[nH]n1
inactive: [1] 139% | [2] 106% | [3] 123% | [4] 103% | [5] 94.8% | [6] 95.3% | [7] 100% | [8] 131% | [11] 97.4% | [12] 71.1% | [13] 130% | [14] 94.9% | [15] 88.8% | [16] 110% | [17] 86.7% | [18] 92.5%
active: [19] -49.5%

CC12CCC3C(CCC4CC(=O)/C(=C\O)CC43C)C1CCC(=O)O2 (stereo not given)
inactive: [1] 108% | [2] 97.5% | [3] 119% | [4] 100% | [5] 113% | [6] 109% | [8] 114% | [9] 121% | [10] 106% | [11] 107% | [12] 55.9% | [13] 115% | [14] 109% | [15] 105% | [16] 115% | [17] 106%

COc1ccc(Nc2ccnc(NCCCNc3ccnc4cc(Cl)ccc34)n2)cc1
active: [1] -56.6% | [2] -75.5% | [3] 7.11% | [4] -84.3% | [5] -98% | [6] -91.2% | [7] -80.4% | [8] -93.6% | [9] -86.4% | [11] -21.5% | [12] -71.8% | [13] -72.3% | [14] -96.8% | [15] -40.3% | [16] -7.79% | [19] -19.3% | [17] -21.1%

O=C1C(Cl)=C(N=Nc2c(Cl)c(O)c3ccccc3c2O)C(=O)c2ccccc21
inactive: [1] 76.3% | [2] 85.8% | [3] 66.3% | [4] 53.3% | [5] 53.1% | [7] 43% | [8] 67.3% | [9] 98.5% | [11] 71.8% | [12] 70.4% | [13] 116% | [14] 77% | [15] 88.9% | [16] 63.6% | [19] 43.5% | [17] 62.1% | [18] 34.9%
active: [6] 5.34%
